Screening data deposited in PubChem by several laboratories.
MEX-5 binding: C. elegans MEX-5 TCR-2 RNA binding activity | Q9XUB2 | AID 1832 | activity score (negative = inhibition of binding), % at 10 µM | 300,000 compounds, 0.38% hits | MEX-5/FITC-TCR2 RNA binding, fluorescence polarization; stronger effect = lower value;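 active means inhibition past about -25% in most replicates, and total fluorescence under double the plate's negative control median, limit read from the data; inconclusive means replicates evenly split on the limit, or fluorescence at least double controls; inactive means too little inhibition in most replicates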
Target sequence (Q9XUB2 whole entry, looked up): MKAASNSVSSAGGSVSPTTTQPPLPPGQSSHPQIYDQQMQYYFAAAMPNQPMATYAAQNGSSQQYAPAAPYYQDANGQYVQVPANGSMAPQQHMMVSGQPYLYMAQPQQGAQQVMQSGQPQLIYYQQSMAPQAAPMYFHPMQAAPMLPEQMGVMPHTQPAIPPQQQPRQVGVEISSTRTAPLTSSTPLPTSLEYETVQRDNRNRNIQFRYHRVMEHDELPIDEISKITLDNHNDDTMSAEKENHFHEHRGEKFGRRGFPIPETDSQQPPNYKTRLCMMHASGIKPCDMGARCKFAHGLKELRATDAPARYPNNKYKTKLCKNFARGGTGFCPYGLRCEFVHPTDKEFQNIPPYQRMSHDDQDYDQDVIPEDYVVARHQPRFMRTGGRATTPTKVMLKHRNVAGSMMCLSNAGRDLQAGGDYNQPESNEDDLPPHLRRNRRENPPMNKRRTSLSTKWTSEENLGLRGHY
MCL1-BIM inh: inhibitors of human MCL1 binding to BIM-BH3 peptide | AID 2057 | 320,000 compounds, 0.68% hits | inhibition, % at 10.9 µM | GST-MCL1 / FITC-Bim-BH3 fluorescence polarization | Q07820;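 active means inhibition above the mean inhibition of all tested compounds plus 3 SD, set per campaign, cut at about 40% in these data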;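 further: higher means more loss of mP so more displacement of Bim peptide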
BCLXL inh: blocks human Bcl-xL binding to Bim BH3 peptide; GST-Bcl-xL / FITC-Bim BH3 peptide fluorescence polarization; 320,000 compounds, 0.7% hits; inhibition, % at 10.9 µM; Q07817;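 active means inhibition above the mean of all tested compounds plus 3 SD, cutoff set per campaign, cut at about 30% in these data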;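 further: inhibitors lower millipolarization by displacing the labeled peptide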
EBV gp42 block: EBV gp42 inhibition; Q1HVG2; inhibition, % (tested at 21.74 µM); 220,000 compounds, 0.42% hits; Fluorescence polarization binding assay, mP read-out; AID 1085; in the data active means inhibition above about 50%
Target sequence (Q1HVG2 whole entry, looked up): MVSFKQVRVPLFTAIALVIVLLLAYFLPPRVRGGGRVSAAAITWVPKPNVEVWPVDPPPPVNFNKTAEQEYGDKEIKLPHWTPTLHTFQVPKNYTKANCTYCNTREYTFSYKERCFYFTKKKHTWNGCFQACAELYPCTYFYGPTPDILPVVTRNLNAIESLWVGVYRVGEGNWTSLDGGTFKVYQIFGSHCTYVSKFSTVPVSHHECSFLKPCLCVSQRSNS
GLD-1 TGE inh: GLD-1-TGE RNA interaction inhibition (C. elegans) | AID 2280 | 320,000 compounds, 0.44% hits | purified GLD-1 + fluorescein TGE RNA, fluorescence polarization | inhibition, % at 5.96 µM;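 active means percent inhibition above a per-plate cutoff, the plate mean of test compounds plus 3 SD, cut at about 30% in these data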
eLon inh: E. coli protease La inhibition; 360,000 compounds, 0.42% hits; inhibition, % at 7.94 µM; purified E. coli Lon protease, fluorescence polarization; in the data active means inhibition above about 13%, passing the limit was not always enough
eLon confirm: confirmation of E. coli Lon protease inhibitors | shares compounds with eLon inh | purified E. coli Lon, fluorescence polarization | inhibition, % at 7.94 µM | 1,400 compounds, 31% hits; in the data active means inhibition above about 16%
Each line names hits and unclear results; the compound was inactive in the other large screens (follow-up assays come after a bar, where shown). Most compounds without a hit are left out; they make up all but 1.5% or so of the library.

O=C1NC(Cc2ccccc2)c2nc3ccc(Cl)cc3c(=O)n2-c2ccc(Cl)cc21 (configuration not stated)	none (no result: MEX-5 binding, EBV gp42 block, eLon inh)
COc1ccc(C(=O)Nc2ccc3c(c2)OCO3)cc1S(=O)(=O)N1CCOCC1	none (no result: MEX-5 binding, MCL1-BIM inh, BCLXL inh, EBV gp42 block, GLD-1 TGE inh)
O=C(C1COc2ccccc2O1)N1CCN(c2ccccc2Cl)CC1 (configuration not stated)	none
CCCNC(=O)c1ccc2c(=O)c(O)c(-c3cccc(Br)c3)[nH]c2c1	MEX-5 binding -83.9, eLon inh 143.5 | eLon confirm 135.0
O=C(Nc1ccccc1Cl)c1ccc(-c2ccccn2)s1	none
CC1=NN2C(=N)/C(=C\c3ccc(SCc4ccccc4)o3)C(=O)N=C2S1	none
Cc1ccc(S(=O)(=O)N[C@@H](Cc2ccccc2)C(=O)N2CCC[C@@H]2C(=O)O)cc1	eLon inh 17 (no result: EBV gp42 block) | eLon confirm inactive
Cc1ccc(-n2cc(CNCCN3CCOC3=O)c(-c3cccc(C)c3)n2)cc1	eLon inh 16.0 | eLon confirm inactive
COc1cc(C(=O)OCC(=O)Nc2ccccc2C(=O)NC2CC2)c([N+](=O)[O-])cc1OC	eLon inh 35 (no result: MEX-5 binding, EBV gp42 block) | eLon confirm inactive
COc1ccc(C(=O)Nc2ccc(S(=O)(=O)Nc3ncccn3)cc2)cc1OC	eLon inh 21.3 | eLon confirm inactive
COc1ccccc1N1CCN(c2nccc(C)n2)CC1	none (no result: EBV gp42 block)
COC(=O)Nc1ccc(S(=O)(=O)Nc2ncccn2)cc1	eLon inh 26.9 | eLon confirm inactive
CN(C(=O)COc1cccc(C#N)c1)C1CCS(=O)(=O)C1 (configuration not stated)	none (no result: MEX-5 binding, EBV gp42 block)
O=C1c2ccccc2S(=O)(=O)N1CC(O)Cn1ccc2ccccc21 (configuration not stated)	eLon inh 112.1 | eLon confirm 45.1
Cc1nn(-c2ccccc2)c2[nH]c(=O)c(CNc3ccc4c(c3)OCCO4)cc12	eLon inh 21.1 | eLon confirm 43.5
O=C(CN1C(=O)NC2(CCCC2)C1=O)NNC(=O)c1ccc(Br)cc1	none (no result: EBV gp42 block)
COc1ccc(C(=O)Nc2cc(C(C)=O)c(C)oc2=O)cc1	none
O=C(O)CN1C(=O)C(=O)N(Cc2ccc(Cl)cc2Cl)C1=O	eLon inh 18 (no result: EBV gp42 block) | eLon confirm 17
CC(C)[C@H](NC(=O)OCc1ccccc1)C(=O)NC(C=O)Cc1ccccc1 (some centres not stated)	eLon inh 55.5 (no result: MEX-5 binding, EBV gp42 block) | eLon confirm 59.0
Cc1cc2ncn(/N=C/c3ccc([N+](=O)[O-])s3)c2cc1C	none
CC(C)C(=O)NNC(=O)c1csc(-c2cccs2)n1	eLon inh 25 | eLon confirm inactive
O=C(/C(=C/O)N=Nc1ccccc1)c1cccs1	eLon inh 21.8 | eLon confirm inactive
Cc1ccc(-n2c(C)cc(C(=O)Cn3nc(C(=O)O)c4ccccc4c3=O)c2C)cc1	eLon inh 51 | eLon confirm inactive
O=C(COC(=O)C1CCN(S(=O)(=O)c2cccs2)CC1)c1ccc2c(c1)OCCO2	eLon inh 15 | eLon confirm inactive
CCCCOC(=O)Nc1ccc(S(=O)(=O)Nc2ncccn2)cc1	eLon inh 20.9 | eLon confirm 29.5
CCCN(CC(=O)Nc1cc(C)on1)CC(=O)Nc1ccccc1C	eLon inh 60 (no result: MEX-5 binding, EBV gp42 block) | eLon confirm inactive
O=C(Nc1ccccc1Cl)C1CCCN(S(=O)(=O)c2ccc(-n3cnnn3)cc2)C1 (configuration not stated)	none (no result: EBV gp42 block)
COC(=O)CCC(=O)OC1(C)C(=O)C2=CN(Cc3ccc(OC)cc3)C(c3ccc(OC)cc3)=CC2=C(Br)C1=O (configuration not stated)	none (no result: EBV gp42 block)
c1cnc2c(-c3cccc4nccn34)cccc2c1	none (no result: MEX-5 binding, MCL1-BIM inh, BCLXL inh, EBV gp42 block, GLD-1 TGE inh)
O=C(COC(=O)Cc1ccc(Cl)cc1)NC1CCCC1	eLon inh 50 (no result: MEX-5 binding, EBV gp42 block) | eLon confirm inactive
COc1ccc(OC)c(NC(=O)c2ccccc2N(Cc2ccccc2)S(C)(=O)=O)c1	none
Cc1ccccc1C(=O)NCC(C)NC(=O)c1ccccc1C (configuration not stated)	none (no result: EBV gp42 block)
O=c1cc(C(F)(F)F)[nH]c2ccc(C(F)(F)F)cc12	none
COc1cccc(NCc2cc3c(C(C)(C)C)nn(-c4ccccc4)c3[nH]c2=O)c1	none
O=C(c1cnccn1)N1CCN(S(=O)(=O)c2ccc3ccccc3c2)CC1	eLon inh 20 | eLon confirm inactive
Cc1cc(C(=O)N/N=C/c2ccc(-c3ccc([N+](=O)[O-])cc3C)o2)n[nH]1	none (no result: EBV gp42 block)
COc1cc(/C=C/CN2CCC(C(=O)NC(c3ccc(F)cc3)c3ccc4ccccc4n3)CC2)ccc1OC(C)=O (configuration not stated)	eLon inh 25.5 (no result: MEX-5 binding, MCL1-BIM inh, BCLXL inh, EBV gp42 block, GLD-1 TGE inh) | eLon confirm inactive
CCCN(Cc1nnc(-c2ccccc2Cl)o1)C(=O)c1oc2ccccc2c1C	none (no result: EBV gp42 block)
CC(=O)C1=CCC(c2cccc(Cl)c2)N(S(=O)(=O)c2ccc(C)cc2)C1 (configuration not stated)	none (no result: MEX-5 binding, MCL1-BIM inh, BCLXL inh, EBV gp42 block, GLD-1 TGE inh)
O=C(O)CCC1(C(=O)O)OCCc2ccccc21 (configuration not stated)	eLon inh 17.4 | eLon confirm inactive
c1ccc2c(-c3cc(NCc4ccncc4)n4nccc4n3)cccc2c1	none (no result: MEX-5 binding, MCL1-BIM inh, BCLXL inh, EBV gp42 block, GLD-1 TGE inh)
CSc1sccc1/C=N/O	none
CC(=O)c1cccc(S(=O)(=O)N2CCC(C(=O)N(C)Cc3ccc(Cl)s3)CC2)c1	none (no result: MEX-5 binding, EBV gp42 block)
O=C(c1cccs1)N(CC1CCCO1)c1nc(-c2ccccc2)cs1 (configuration not stated)	eLon inh 16.5 | eLon confirm 17.1
CC(=O)N1CCN(c2ccc(NC(=O)c3ccccc3Cl)cc2)CC1	none (no result: EBV gp42 block)
CCOC(=O)c1c(C)oc2c1c(C=NCCO)c(O)c1ccccc12	eLon inh 25 (no result: MCL1-BIM inh, BCLXL inh, GLD-1 TGE inh) | eLon confirm 20
COc1ccc(CCN2CCC(Nc3nc4ccccc4n3Cc3ccc(F)cc3)CC2)cc1	none
COc1ccc2oc(C(=O)OCC(=O)Nc3cc(S(=O)(=O)N4CCOCC4)ccc3OC)c(C)c2c1	none (no result: EBV gp42 block)
